Avidin fluor: compound fluoresces at 488/530 nm on avidin beads; compound fluorescence 488/530 nm, flow cytometry; hits give high values; fluorescence (KMESF) at 10 µM; 0.38% of 220,000 active; in the data active = fluorescence above about 47
GSH bead fluor: compound fluoresces at 488/530 nm on GSH beads; AID 1776; 0.25% of 190,000 active; fluorescence (KMESF) at 10 µM; GSH beads flow cytometry, compound fluorescence 488/530 nm; hits give high values; in the data active = fluorescence above about 89;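 note: glutathione beads carrying GST-tagged Bcl family fusion proteins plus one bare bead set; values are compound well signal with DMSO vehicle wells as background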
RGS16-Gao: regulators of human RGS16-Galphao interaction. O15492+P09471. bead-based flow cytometry RGS16-Galphao binding, fluorescence; actives lie on both sides. binding response (% of control), % at 10 µM. 0.38% of 220,000 active;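 note: Galphao activated by GDP with aluminum fluoride before binding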
Target sequence (O15492 whole entry, looked up): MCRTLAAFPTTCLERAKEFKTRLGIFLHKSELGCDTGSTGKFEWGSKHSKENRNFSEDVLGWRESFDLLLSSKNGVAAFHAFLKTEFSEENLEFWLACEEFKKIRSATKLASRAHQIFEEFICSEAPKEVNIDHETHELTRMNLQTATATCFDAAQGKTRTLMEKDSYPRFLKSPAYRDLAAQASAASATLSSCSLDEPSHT
Target sequence (P09471 whole entry, looked up): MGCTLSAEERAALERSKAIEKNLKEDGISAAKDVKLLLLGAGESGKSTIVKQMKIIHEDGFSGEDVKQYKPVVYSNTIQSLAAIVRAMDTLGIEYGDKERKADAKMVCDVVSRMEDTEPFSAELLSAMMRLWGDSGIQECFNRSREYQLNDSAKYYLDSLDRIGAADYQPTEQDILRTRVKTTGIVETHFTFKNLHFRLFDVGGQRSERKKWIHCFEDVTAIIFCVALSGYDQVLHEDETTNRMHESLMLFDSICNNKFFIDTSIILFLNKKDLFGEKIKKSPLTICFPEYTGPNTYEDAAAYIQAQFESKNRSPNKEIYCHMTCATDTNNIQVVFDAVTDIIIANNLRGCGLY
RGS4-Gao reg: human RGS4-Galphao interaction regulation; P09471; Multiplexed bead flow cytometry, RGS4-Galphao binding; actives lie on both sides; binding response (% of control), % at 10 µM; 0.33% of 220,000 active; AID 1415; in the data active = binding response below about 49% or above about 150%; inactive = in between;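 note: fluorescent Galphao activated with aluminum fluoride binding bead-coupled RGS4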
Target sequence (P09471 whole entry, looked up): as above
RGS8-Gao reg: modulates binding of RGS8 to human Galphao; P09471; multiplexed bead flow cytometry; actives lie on both sides; response (percent of control binding), % at 10 µM; 0.34% of 220,000 active; AID 1423; in the data active = response below about 60% or above about 140%; inactive = in between;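 note: Galphao activated as the GDP aluminium fluoride complex binding bead-coupled RGS8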
RGS7-Gao: modulates binding of RGS7 to human Galphao; P09471; Multiplexed bead flow cytometry; actives lie on both sides; binding response (% of control), % at 10 µM; 0.35% of 220,000 active; in the data active = binding response below about 49% or above about 150%; inconclusive = no clear call, values can overlap the other calls; inactive = in between;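 note: fluorescent Galphao held in activated GDP-AlF4 state binding bead-coupled RGS7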
RGS-Gao: regulators of human RGS4-Galphao interaction | shares compounds with RGS16-Gao | multiplexed bead flow cytometry, RGS–Galpha-o binding | RGS4–Galpha-o binding response, % at 10 µM | 99% of 1,600 active;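 note: fluorescently labeled Galpha-o bound to GDP with aluminium fluoride binding biotinylated RGS beads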
Avidin counter: biotin-avidin bead binding disruption counter-screen; AID 1783; shares compounds with RGS16-Gao; 1,700 tested, under 10 active; inhibition, % at 10 µM; streptavidin beads, fluorescein-biotin binding, flow cytometry;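 active = inhibition above 50%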;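 note: median green fluorescence of gated singlet beads compared with DMSO control wells; 0% = DMSO wells and 100% = complete loss of bead fluorescence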
RGS8-Gao single: RGS8-Galphao interaction regulation, single point confirmation; 3% of 1,700 active; bead-based flow cytometry RGS8-Galphao binding, fluorescence; actives lie on both sides; binding response (% of control), % at 10 µM; shares compounds with RGS16-Gao; AID 1836; in the data active = binding response below about 72% or above about 130%; inactive = in between;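 note: Galphao activated as GDP AlF4 complex before binding bead RGS8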
RGS7-Gao single: confirmation of regulators of human RGS7-Galphao interaction | shares compounds with RGS16-Gao | bead-based flow cytometry RGS7-Galphao binding; actives lie on both sides | response (percent of control binding), % at 10 µM | 7.8% of 1,700 active; in the data active = response below about 75% or above about 130%; inactive = in between;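 note: fluorescent Galphao activated with GDP and aluminum fluoride binding bead-coupled RGS7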
RGS16-Gao conf: RGS16-Galphao interaction regulation, single point confirmation; shares compounds with RGS16-Gao; bead-based flow cytometry, RGS16-Galphao binding; actives lie on both sides; response (% of control binding), % at 10 µM; 4% of 1,700 active; AID 1838; in the data active = response below about 74% or above about 130%; inactive = in between;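 note: Galphao activated as the GDP aluminium fluoride complex binding bead-coupled RGS16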
RGS4-Gao single: RGS4-Galphao interaction regulation, single point confirmation; shares compounds with RGS16-Gao; RGS4-Galphao binding, multiplexed bead flow cytometry; actives lie on both sides; binding response (% of control), % at 10 µM; 4% of 1,700 active; in the data active = binding response below about 74% or above about 130%; inactive = in between
RGS19-Gao single: confirmation of regulators of human RGS19-Galphao interaction | shares compounds with RGS16-Gao | bead-based flow cytometry RGS19-Galphao binding; actives lie on both sides | response (percent of control binding), % at 10 µM | 5% of 1,700 active | AID 1841; in the data active = response below about 50% or above about 160%; inactive = in between;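 note: 100% = no compound control and 0% = blank background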
Numbers without * were called inactive; ? = inconclusive; · = not tested or not shown; ! = not active in a repeat; [ ] = dose if it differs, or a comment. Most compounds without a hit are left out; they make up all but 1.2% or so of the library. Unless noted, the rule behind the calls is not given here.

SMILES	Avidin fluor	GSH bead fluor	RGS16-Gao	RGS4-Gao reg	RGS8-Gao reg	RGS7-Gao	Avidin counter	RGS8-Gao single	RGS7-Gao single	RGS16-Gao conf	RGS4-Gao single	RGS19-Gao single	others
CC1CCN(c2cc(Br)c([N+](=O)[O-])cc2F)CC1	8	·	96.2	95.9	96.3	?	·	·	·	·	·	·
CCN(CC)c1ccc(/C=C2/C(=O)NC(=O)N(CC3CCCO3)C2=O)cc1 (configuration not stated)	8	14	101.3	99.2	102.6	100.5	·	·	·	·	·	·
Cc1ccc(C(C)C)c(OCC(=O)N2CCN(Cc3nc4cc([N+](=O)[O-])ccc4n3C)CC2)c1	11	11	139.5	99.3	110.3	103.1	·	·	·	·	·	·
O=C1NC(=O)N(CC2CCCO2)C(=O)/C1=C/c1cccs1 (configuration not stated)	75*	·	160.3	184.9*[activator]	108.1	?	1.5	88.5	92.8	93.0	98.7	87.3
CN1C(=O)NC(=O)/C(=C/c2ccc([N+](=O)[O-])o2)C1=O	4	·	41.2	88.0	58.1*	?	·	·	·	·	·	·	RGS-Gao=88.0*
Cc1ccc2c(c1)c(=O)c1c3n2CCN(CC2CO2)C3CC1 (configuration not stated)	5	21	102.5	101.5	102.6	98.2	·	·	·	·	·	·
Cn1nc(-c2ccc(OCC(=O)N3CCN(Cc4ccccc4)CC3)cc2)c2ccccc2c1=O	1	29	38.0	35.3*!	65.8	42.3*!	-0.5	100.5	103.8	99.8	100.9	87.4
CC(=O)N1CC(=O)Nc2ccc(Cl)cc2C1c1ccc(F)cc1 (configuration not stated)	2	12	10.9*	25.4*	14.8*	18.9*	0.3	101.3	100.3	100.4	101.0	98.8
Nc1c2c(nc3sc4c(c13)CCCCC4)CCCC2	3	10	89.0	102.0	96.5	103.6	·	·	·	·	·	·
CCC(=O)N1CC(=O)Nc2ccc(Cl)cc2C1c1ccc(F)cc1 (configuration not stated)	14	33	105.4	104.9	101.1	101.0	·	·	·	·	·	·
Cc1cc(Cl)nc(N)n1	5	9	310.7	114.2	146.2*[activator]	112.1	-2.3	96.3	92.8	95.7	95.5	99.7	RGS-Gao=114.2*
CC1CN(c2cc([N+](=O)[O-])ccc2Cl)CC(C)N1 (configuration not stated)	10	29	100.1	101.9	98.4	100.9	·	·	·	·	·	·
Cn1cccc1CN1CCN(C(=O)COc2ccccc2)CC1	14	17	87.7	92.0	96.5	95.2	·	·	·	·	·	·
N#CC(C#N)=Cc1ccc(N2CCCC2)cc1	118*	20	149.7	184.0*[activator]	70.7	667.6*[activator]	0.8	102.5	103.2	102.6	103.6	86.2
COc1ccc(C=C2C(=O)N(C)C(=O)N(C)C2=O)cc1CSc1ccccn1	15	23	101.7	96.5	95.0	95.2	·	·	·	·	·	·
BrCC1C[n+]2c(SCc3ccccc3)nc3sc4c(c3c2O1)CCCC4 (configuration not stated)	117*	·	221.4*[activator]	248.6*[activator]	119.1	?	-0.2	92.7	89.1	91.0	92.7	85.2
CCCCCOc1ccc(C)cc1CN(CCCl)CCCl	6	·	102.3	104.9	103.0	?	·	·	·	·	·	·
c1ccc2c(c1)[nH]c1cnccc12	10	20	109.2	101.2	105.4	104.6	·	·	·	·	·	·
O=C1NC(c2cccnc2)Nc2sc3c(c21)CCCC3 (configuration not stated)	4	29	22.7*	85.9	71.8	94.2	-2.8	101.0	98.1	100.2	99.4	94.2	RGS-Gao=85.9*
O=P(Oc1ccccc1)(Oc1ccccc1)C(Nc1ccccc1)c1ccccc1 (configuration not stated)	2	9	12.2	68.3	52.9*	68.3	0.5	100.0	99.5	102.7	99.9	98.4	RGS-Gao=68.3*
CC(C)[N+]12CCC(CC1)C(C(O)(c1ccccc1)c1ccccc1)C2 (configuration not stated)	4	·	103.5	100.9	101.0	?	·	·	·	·	·	·
CC(C)NS(=O)(=O)c1ccc(OCC(=O)N2CCN(C)CC2)cc1	5	20	380.8	134.3	185.5*[activator]	130.4	·	·	·	·	·	·	RGS-Gao=134.3*
Cc1c2ccncc2c(C)c2c1[nH]c1ccccc12	15	18	77.9	153.9*[activator]	92.1	128.4	-0.2	94.4	76.0	89.3	84.1	72.0
CC(C)N1CC=C(c2c[nH]c3ccccc23)CC1	22	19	97.5	95.3	96.0	98.1	·	·	·	·	·	·
CN1CCN(c2cc([N+](=O)[O-])ccc2Cl)CC1	10	14	100.1	103.3	103.2	100.8	·	·	·	·	·	·
SMILES	Avidin fluor	GSH bead fluor	RGS16-Gao	RGS4-Gao reg	RGS8-Gao reg	RGS7-Gao	Avidin counter	RGS8-Gao single	RGS7-Gao single	RGS16-Gao conf	RGS4-Gao single	RGS19-Gao single	others
CC1CN(c2ccc([N+](=O)[O-])cc2Cl)CCN1 (configuration not stated)	·	15	1.8*	10.6*	9.2*	7.2*	-1.6	97.7	90.5	92.0	95.2	80.2
COC(=O)C1=CCCN(C)C1	1	14	12.9*	15.8*	21.1*	5.1*	-0.7	102.1	100.2	102.4	103.4	96.9
Cn1c(O)c(C=NCCN2CCN(C(=O)Nc3ccccc3)CC2)c(=O)n(C)c1=O	8	·	102.0	98.4	101.8	?	·	·	·	·	·	·
CCSC1=NN1c1cc(C)nc(N)n1	9	·	96.7	102.4	101.9	?	·	·	·	·	·	·
CCN1CCN(C(=O)COc2ccc(S(=O)(=O)N(C)Cc3ccccc3)cc2)CC1	2	47	24.4*	81.7	76.3	79.9	1.1	102.0	101.9	101.3	101.8	98.5	RGS-Gao=81.7*
C1=C(c2c[nH]c3ccccc23)CCNC1	14	24	133.0	166.5*[activator]	107.0	151.4*[activator]	2.0	99.0	135.5*[activator]	103.2	110.4	116.7
